The target of test [1] is Platelet-derived growth factor receptor alpha (Homo sapiens) (UniProt P16234). The settings on record: at 1 µM.
The target is the same in test [2]. The settings on record: at 10 µM.
Test [3] addresses Platelet-derived growth factor receptor beta (Homo sapiens) (UniProt P09619). The conditions noted are these: at 1 µM.
Test [4] has the same target. The settings on record: at 10 µM.
The target of test [5] is T1, 3-phosphoinositide-dependent protein kinase 1 (Homo sapiens) (UniProt O15530).
T1 sequence (whole entry): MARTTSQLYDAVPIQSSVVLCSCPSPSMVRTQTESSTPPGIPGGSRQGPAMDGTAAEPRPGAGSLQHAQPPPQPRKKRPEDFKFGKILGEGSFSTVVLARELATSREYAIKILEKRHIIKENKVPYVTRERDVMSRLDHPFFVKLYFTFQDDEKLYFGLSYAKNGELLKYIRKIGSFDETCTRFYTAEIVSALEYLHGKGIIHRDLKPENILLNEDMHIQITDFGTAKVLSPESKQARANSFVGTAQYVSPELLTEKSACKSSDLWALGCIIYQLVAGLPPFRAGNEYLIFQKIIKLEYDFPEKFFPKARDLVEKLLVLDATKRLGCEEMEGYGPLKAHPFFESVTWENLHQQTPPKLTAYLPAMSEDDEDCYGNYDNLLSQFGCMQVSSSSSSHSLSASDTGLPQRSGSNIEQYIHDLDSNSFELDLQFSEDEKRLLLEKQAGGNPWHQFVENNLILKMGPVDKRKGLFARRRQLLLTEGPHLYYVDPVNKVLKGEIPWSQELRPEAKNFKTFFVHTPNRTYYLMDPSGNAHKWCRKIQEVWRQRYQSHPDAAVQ
The settings on record: at 1 µM.

For test [6], the target named is T1, 3-phosphoinositide-dependent protein kinase 1 (Homo sapiens). The settings on record: at 10 µM.
The target of test [7] is cAMP-dependent protein kinase catalytic subunit alpha (Homo sapiens) (UniProt P17612). The conditions noted are these: at 1 µM.
Test [8] shares this target. The conditions noted are these: at 10 µM.
Test [9] has as its target RAC-gamma serine/threonine-protein kinase (Homo sapiens) (UniProt Q9Y243). The settings on record: at 1 µM.
Test [10] has the same target. The settings on record: at 10 µM.

Platelet-derived growth factor receptor beta (Homo sapiens), sequence (P09619 whole entry): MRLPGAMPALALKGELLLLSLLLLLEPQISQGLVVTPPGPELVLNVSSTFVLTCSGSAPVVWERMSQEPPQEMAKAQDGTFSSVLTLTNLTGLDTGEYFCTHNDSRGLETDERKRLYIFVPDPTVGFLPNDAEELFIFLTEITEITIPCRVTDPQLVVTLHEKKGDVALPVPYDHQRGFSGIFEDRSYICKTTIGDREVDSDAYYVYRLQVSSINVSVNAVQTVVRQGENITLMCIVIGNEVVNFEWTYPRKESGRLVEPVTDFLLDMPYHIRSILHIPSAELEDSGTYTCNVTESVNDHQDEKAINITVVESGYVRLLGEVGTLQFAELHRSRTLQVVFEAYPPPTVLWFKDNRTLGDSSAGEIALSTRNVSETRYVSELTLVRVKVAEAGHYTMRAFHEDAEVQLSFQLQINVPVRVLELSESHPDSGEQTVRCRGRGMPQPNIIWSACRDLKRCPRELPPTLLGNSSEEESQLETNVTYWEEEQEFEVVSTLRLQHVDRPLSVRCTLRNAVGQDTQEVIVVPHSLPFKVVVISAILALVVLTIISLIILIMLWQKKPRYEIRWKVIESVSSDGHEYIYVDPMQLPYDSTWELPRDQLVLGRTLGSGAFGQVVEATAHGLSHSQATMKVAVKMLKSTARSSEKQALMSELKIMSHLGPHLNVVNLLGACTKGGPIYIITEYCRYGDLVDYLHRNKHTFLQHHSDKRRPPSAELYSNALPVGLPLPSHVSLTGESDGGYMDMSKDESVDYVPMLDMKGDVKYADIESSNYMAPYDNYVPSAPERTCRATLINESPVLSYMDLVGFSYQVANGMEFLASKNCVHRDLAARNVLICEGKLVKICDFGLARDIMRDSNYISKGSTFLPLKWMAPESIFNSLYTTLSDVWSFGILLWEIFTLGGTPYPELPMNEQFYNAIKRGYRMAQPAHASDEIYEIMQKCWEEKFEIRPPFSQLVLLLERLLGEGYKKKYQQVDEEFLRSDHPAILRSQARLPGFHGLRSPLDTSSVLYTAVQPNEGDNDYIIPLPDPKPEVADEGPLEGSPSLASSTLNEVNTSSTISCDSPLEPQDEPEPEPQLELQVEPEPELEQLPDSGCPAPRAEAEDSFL
Platelet-derived growth factor receptor alpha (Homo sapiens), sequence (P16234 whole entry): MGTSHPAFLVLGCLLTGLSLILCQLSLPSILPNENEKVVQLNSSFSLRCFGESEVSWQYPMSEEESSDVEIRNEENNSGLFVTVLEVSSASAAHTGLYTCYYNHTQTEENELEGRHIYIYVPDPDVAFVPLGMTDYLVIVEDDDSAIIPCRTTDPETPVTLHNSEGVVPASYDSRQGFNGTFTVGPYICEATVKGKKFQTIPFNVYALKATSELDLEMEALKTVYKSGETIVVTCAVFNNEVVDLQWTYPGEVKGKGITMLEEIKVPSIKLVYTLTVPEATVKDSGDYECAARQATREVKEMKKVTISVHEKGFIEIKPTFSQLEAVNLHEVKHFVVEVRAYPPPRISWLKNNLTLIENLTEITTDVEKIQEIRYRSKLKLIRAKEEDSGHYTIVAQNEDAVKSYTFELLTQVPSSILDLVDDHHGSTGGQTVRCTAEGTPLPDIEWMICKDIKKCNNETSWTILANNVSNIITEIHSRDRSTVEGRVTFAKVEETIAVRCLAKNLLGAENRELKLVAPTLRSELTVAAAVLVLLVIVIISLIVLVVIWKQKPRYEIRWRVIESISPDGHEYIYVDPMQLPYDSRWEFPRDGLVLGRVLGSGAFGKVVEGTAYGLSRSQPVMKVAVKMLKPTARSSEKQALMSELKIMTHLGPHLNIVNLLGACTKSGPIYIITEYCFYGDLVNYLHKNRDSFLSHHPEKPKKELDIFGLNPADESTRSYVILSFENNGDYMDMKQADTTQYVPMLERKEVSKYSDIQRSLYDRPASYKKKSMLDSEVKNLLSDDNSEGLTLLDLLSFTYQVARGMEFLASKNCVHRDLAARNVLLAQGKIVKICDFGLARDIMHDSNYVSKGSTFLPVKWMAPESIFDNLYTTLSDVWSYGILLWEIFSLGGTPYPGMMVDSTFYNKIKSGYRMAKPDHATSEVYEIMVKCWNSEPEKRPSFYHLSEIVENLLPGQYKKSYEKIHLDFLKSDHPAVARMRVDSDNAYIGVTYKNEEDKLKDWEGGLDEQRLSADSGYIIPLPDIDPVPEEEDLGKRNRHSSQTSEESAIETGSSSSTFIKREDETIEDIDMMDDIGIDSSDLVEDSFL
RAC-gamma serine/threonine-protein kinase (Homo sapiens), sequence (Q9Y243 whole entry): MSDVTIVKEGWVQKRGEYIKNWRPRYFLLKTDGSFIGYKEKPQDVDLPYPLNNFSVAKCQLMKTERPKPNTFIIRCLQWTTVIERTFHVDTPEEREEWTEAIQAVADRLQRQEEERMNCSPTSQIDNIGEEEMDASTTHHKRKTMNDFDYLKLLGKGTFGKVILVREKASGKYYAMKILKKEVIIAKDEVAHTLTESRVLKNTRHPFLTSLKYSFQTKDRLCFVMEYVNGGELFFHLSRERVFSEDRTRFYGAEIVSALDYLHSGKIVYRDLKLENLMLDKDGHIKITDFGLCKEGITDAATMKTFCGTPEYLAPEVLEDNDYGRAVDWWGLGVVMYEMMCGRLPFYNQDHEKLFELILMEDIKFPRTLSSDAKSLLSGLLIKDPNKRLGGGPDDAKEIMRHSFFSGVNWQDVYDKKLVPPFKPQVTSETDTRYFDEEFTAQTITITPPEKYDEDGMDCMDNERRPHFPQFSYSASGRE

What is called residual activity is the signal under treatment as a percentage of the control signal. In the case of `COc1ccc(CNc2nc(N(CCO)CCO)nc3c2ncn3C(C)C)cc1`, the residual activity in test [1] was 101%; in test [2] it was 102%; in test [3], 93%; in test [4], 100%; in test [5], 100%; in [6], 100%. Besides, the residual activity in test [7] stood at 93%; in [8], 85%; in test [9], 72%; in test [10], 69%.
Consider `O=[N+]([O-])c1ccc(-c2nc(-c3ccc(F)cc3)c(-c3ccncc3)[nH]2)cc1`, for which the residual activity in test [1] was 114%; in test [2], 114%; in [3], 103%; in [4] it was 111%; in [5], 117%; in test [6] it was 100%. In addition, the residual activity in [7] came to 97%; in [8], 82%; in test [9], 98%; in test [10] it was 75%.
With `COc1cc2ncc(-c3ccccc3)nc2cc1OC`, the residual activity was determined as 84% in test [1]; 27% in test [2]; 97% in [3]; 73% in [4]; 99% in [7]; 74% in test [8].
On to `O=C1NC(=O)/C(=C\c2ccc3nccnc3c2)S1`, for which the residual activity in test [1] came out at 116%; in [2], 109%; in [3] it was 97%; in test [4] it was 106%; in test [5], 111%; in [6] it was 98%. Besides, the residual activity in test [7] was 71%; in test [8], 70%; in test [9], 98%; in [10] it was 85%.
With `Cc1ccc(NC2=CC(=O)c3sc(C)nc3C2=O)cc1`, the residual activity in [1] was found to be 104%; in test [2], 112%; in [3], 93%; in test [4], 92%; in test [5], 99%; in test [6], 102%. Besides, the residual activity in test [7] was 102%; in [8] it was 106%; in test [9] it was 91%; in test [10] it was 89%.
As for `Cc1ccc(S(=O)(=O)/C=C/C#N)cc1`, the residual activity in test [1] is 100%; in test [2] it was 109%; in test [3], 104%; in [4] it was 107%; in [5], 105%; in [6], 108%. Besides, the residual activity in test [7] turned out to be 102%; in test [8], 102%; in test [9], 108%; in test [10] it was 85%.
As for `N#CCCc1ccc2c(c1)-c1[nH]c3ccc([N+](=O)[O-])cc3c1CC(=O)N2`, the residual activity in test [5] is 17%; in test [6], 6%.
As to `Oc1ccc(-c2nc(-c3ccc(F)cc3)c(-c3ccncc3)[nH]2)cc1`, the residual activity in [1] stood at 117%; in test [2], 105%; in test [3] it was 111%; in test [4] it was 97%; in test [5], 108%; in [6], 94%. The residual activity in [9] was 107%; in test [10] it was 77%.
On to `Cc1cncc2cccc(S(=O)(=O)N3CCCN(C(=O)CN)C[C@H]3C)c12`, for which the residual activity came out at 100% in [3]; 96% in test [4]; 69% in test [7]; 59% in test [8]; 100% in test [9]; 84% in test [10].
On to `O=C(O)c1ccc2c3c1cccc3c(=O)n1c3ccccc3nc21`, for which the residual activity was determined as 113% in test [1]; 114% in test [2]; 108% in test [4]; 108% in test [5]; 82% in test [6]; 73% in [7]. In addition, the results for the residual activity in test [8], in [9] and in test [10] were 89%, 102% and 82%, respectively.
As for `Cc1cc2ncc(-c3ccccc3)nc2cc1C`, the residual activity in test [3] amounted to 99%; in test [4] it was 96%; in test [7], 86%; in test [8] it was 75%; in test [9], 90%; in test [10] it was 87%.
As to `Nc1ccc2ncnc(NCCc3ccc(Oc4ccccc4)cc3)c2c1`, the residual activity in test [1] was 87%; in [2], 43%; in [3], 97%; in test [4] it was 95%; in [5] it was 104%; in test [6], 109%. In addition, the residual activity was 103% in test [7], 124% in test [8], 99% in test [9] and 76% in [10].
As to `Cn1nc2c3c(cccc31)C(=O)c1ccccc1-2`, the residual activity in test [3] amounted to 91%; in [4] it was 88%; in test [5] it was 95%; in test [6], 74%; in test [7], 87%; in test [8] it was 90%. In addition, the residual activity in test [9] is 95%; in test [10] it was 91%.
As for `CC(=O)c1ccc(N2CCOCC2)cc1O`, the residual activity in test [2] is 107%; in test [3] it was 112%; in test [4], 105%; in [7] it was 87%; in test [8] it was 96%; in test [9], 106%. For the same compound, the residual activity in [10] is 104%.
On to `c1ccc(-c2n[nH]cc2-c2ccnc3ccccc23)nc1`, for which the residual activity amounted to 96% in [3]; 109% in [4]; 104% in [5]; 104% in test [6]; 93% in test [8]; 96% in test [9]. The residual activity in test [10] was determined as 96%.
On to `C[C@@H](N)[C@H]1CC[C@H](C(=O)Nc2ccncc2)CC1`, for which the residual activity in test [1] worked out at 99%; in test [2], 102%; in test [3], 107%; in [4], 106%; in test [5], 95%; in test [6], 83%. The residual activity in test [7] is 96%; in [8] it was 80%; in [9], 104%; in [10], 93%.
Turning to `c1ccc(-c2n[nH]c3c2oc2ccccc23)cc1`, the residual activity in test [1] turned out to be 33%; in test [2] it was 5%; in test [7], 70%; in [9], 90%.
`COc1cc2ncnc(Nc3ccc(O)c(Br)c3)c2cc1OC`: the residual activity is 103% in test [1]; 78% in test [2]; 105% in [3]; 83% in test [4]; 97% in [5]; 76% in test [6]. The residual activity is 88% in test [7], 90% in [8], 101% in [9] and 80% in test [10].
With `O=C1c2ccccc2-[n+]2ccc3c([nH]c4ccccc43)c21`, the residual activity in test [1] is 107%; in [2] it was 103%; in test [3], 110%; in test [4] it was 102%; in [5] it was 100%; in test [6], 102%. Moreover, the residual activity in test [7] came to 94%; in test [8] it was 98%; in test [9], 112%; in [10], 87%.
